Experimental data: PubChem BioAssay (Tox21)
Results filed as inconclusive are left out. Entries that show only a call come without a potency. A number with no mark means an inactive call. Calls of active or inactive are those of the source. Unless noted, calls follow the shape of the full dose curve.

target: D(2) dopamine receptor (Homo sapiens) (UniProt P14416); experiment: Dopamine D2 receptor (DRD2) small molecule agonists, cell-based qHTS assay (AID 1963594); settings: HEK293-DRD2 cAMP HTRF, agonist mode, 30 min; series mostly up to 92.4 µM; also: nearly all actives have a fitted effect of over 35% in size
In short: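 cAMP accumulation in DRD2-HEK293 cells measured by HTRF after 1 h detection; compounds added 10 min before NKH477 (200nM […]) forskolin-analogue stimulation, 30 min at room temperature, with Ro20-1724 present at 0.1 mM final.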

D(2) dopamine receptor (Homo sapiens), sequence (P14416 whole entry, looked up): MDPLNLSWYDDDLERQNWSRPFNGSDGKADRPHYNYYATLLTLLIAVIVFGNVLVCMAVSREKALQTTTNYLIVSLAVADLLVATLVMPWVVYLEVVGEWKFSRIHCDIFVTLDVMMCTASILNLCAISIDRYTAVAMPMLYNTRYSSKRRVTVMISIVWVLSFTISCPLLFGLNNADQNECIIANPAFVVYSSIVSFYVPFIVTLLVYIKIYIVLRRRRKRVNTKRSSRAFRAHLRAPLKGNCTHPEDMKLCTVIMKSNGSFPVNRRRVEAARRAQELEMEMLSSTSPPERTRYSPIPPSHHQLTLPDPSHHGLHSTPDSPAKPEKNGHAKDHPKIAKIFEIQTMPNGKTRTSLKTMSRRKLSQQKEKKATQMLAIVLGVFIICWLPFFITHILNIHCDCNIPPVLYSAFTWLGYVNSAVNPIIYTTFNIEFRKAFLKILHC

Structure (SMILES) | Potency | activation
CC(C)COC(=O)c1ccc(N)cc1 | inactive | 
CCCc1cc(C(N)=S)ccn1 | inactive | 
CCCCCCCCCCCCCCO | inactive | 
CCO/C([O-])=N/c1c[n+](N2CCOCC2)no1 | inactive | 
O=C(O)c1ccco1 | inactive | 
CSc1cnccn1 | inactive | 
CCc1cnc(C(=O)O)c(C(=O)O)c1 | inactive | 
NS(=O)(=O)c1ccc(NC(=O)CCC(=O)O)cc1 | inactive | 
COc1ccc(C(=O)CC(=O)c2ccc(C(C)(C)C)cc2)cc1 | inactive | 
CCO[Si](OCC)(OCC)c1ccccc1 | inactive | 
CCC1COC(=O)O1 (configuration not stated) | inactive | 
CC(C)(C)c1ccc(CCC=O)cc1 | inactive | 
FC(F)(F)c1cccc(Cl)c1 | inactive | 
IC(I)I | inactive | 
Cc1cccc(Cl)c1 | inactive | 
CC1=CCC(C(C)C)=CC1 | inactive | 
CC1(C)C(C=C(Cl)Cl)C1C(=O)OCc1cccc(Oc2ccccc2)c1 (configuration not stated) | inactive | 

Structure (SMILES) | Potency | activation
CCCOCCOCCOCCO | inactive | 
N=C(N)c1ccc2cc(OC(=O)c3ccc(N=C(N)N)cc3)ccc2c1 | inactive | 
O=[N+]([O-])c1ccc(F)cc1F | inactive | 
CC(=O)N(c1onc(C)c1C)S(=O)(=O)c1ccc(N)cc1 | inactive | 
c1ccc2c(c1)CCC2 | inactive | 
NCCC(O)(P(=O)(O)O)P(=O)(O)O | inactive | 
CO[Si](OC)(OC)c1ccccc1 | inactive | 
O=C(c1ccc(Cl)cc1)c1ccc(Cl)cc1 | inactive | 
CC(C)c1cccc(O)c1 | inactive | 
CC(C)CC=O | inactive | 
COc1cccc(OC)c1C(=O)N[C@@H]1C(=O)N2[C@@H]1SC(C)(C)[C@@H]2C(=O)O | inactive | 
O=P(OC(CCl)CCl)(OC(CCl)CCl)OC(CCl)CCl | inactive | 
CC/C=C\CC1=C(C)CCC1=O | inactive | 
CCC(C)S (configuration not stated) |  | 5.57% [at 3.27 µM]
c1ccc2c(c1)CCc1ccccc1N2 | inactive | 
CCCCOC(=O)C(C)OC(=O)CCC (configuration not stated) | inactive | 
CCCC=O | inactive | 

target: D(2) dopamine receptor (Homo sapiens) (UniProt P14416); experiment: Dopamine D2 receptor (DRD2) small molecule antagonists, cell-based qHTS assay (AID 1963595; active = well fitted inhibition curve with a large enough effect in the signal ratio in the repeat runs, with a control signal flat; the % refers to the signal ratio); settings: HEK293-DRD2 cAMP HTRF antagonist mode; series mostly up to 92.4 µM
In short: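 HEK293 cells stably expressing DRD2, preincubated with 0.1 mM Ro20-1724 and compounds 10 min, were stimulated with 200 nM NKH477 plus 12 nM quinpirole for 30 min at room temperature; cAMP measured by HTRF (665/620 nm).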

Structure (SMILES) | Potency | activity change, negative = inhibition
CC(C)COC(=O)c1ccc(N)cc1 | inactive | 
CCCCCCCCCCCCCCO | inactive | 
CCO/C([O-])=N/c1c[n+](N2CCOCC2)no1 | inactive | 
O=C(O)c1ccco1 | inactive | 
CSc1cnccn1 | inactive | 
CCCCCCCOC(C)=O | inactive | 
CCc1cnc(C(=O)O)c(C(=O)O)c1 | inactive | 
NS(=O)(=O)c1ccc(NC(=O)CCC(=O)O)cc1 | inactive | 
COc1ccc(C(=O)CC(=O)c2ccc(C(C)(C)C)cc2)cc1 | inactive | 
CCO[Si](OCC)(OCC)c1ccccc1 | inactive | 
CCC1COC(=O)O1 (configuration not stated) | inactive | 
CC(C)(C)c1ccc(CCC=O)cc1 | inactive | 
FC(F)(F)c1cccc(Cl)c1 | inactive | 
IC(I)I | inactive | 
CC1=CCC(C(C)C)=CC1 | inactive | 
CC1(C)C(C=C(Cl)Cl)C1C(=O)OCc1cccc(Oc2ccccc2)c1 (configuration not stated) | inactive | 
CCCOCCOCCOCCO | inactive | 

Structure (SMILES) | Potency | activity change, negative = inhibition
N=C(N)c1ccc2cc(OC(=O)c3ccc(N=C(N)N)cc3)ccc2c1 | inactive | 
O=[N+]([O-])c1ccc(F)cc1F | inactive | 
CC(=O)N(c1onc(C)c1C)S(=O)(=O)c1ccc(N)cc1 | inactive | 
OC[C@H]1O[C@@H](O[C@H]2[C@H](O)[C@@H](O)[C@H](O)O[C@@H]2CO)[C@H](O)[C@@H](O)[C@H]1O | inactive | 
c1ccc2c(c1)CCC2 | inactive | 
CN(C)c1ccc(/C=C/c2ccc([N+](=O)[O-])cc2)cc1 |  | -2.29% [at 8.38 µM]
NCCC(O)(P(=O)(O)O)P(=O)(O)O | inactive | 
CO[Si](OC)(OC)c1ccccc1 | inactive | 
O=C(c1ccc(Cl)cc1)c1ccc(Cl)cc1 | inactive | 
CC[C@H]1CN2CCc3cc(OC)c(OC)cc3[C@@H]2C[C@@H]1C[C@H]1NCCc2cc(OC)c(OC)cc21 | inactive | 
CC(C)c1cccc(O)c1 | inactive | 
COc1cccc(OC)c1C(=O)N[C@@H]1C(=O)N2[C@@H]1SC(C)(C)[C@@H]2C(=O)O | inactive | 
O=P(OC(CCl)CCl)(OC(CCl)CCl)OC(CCl)CCl | inactive | 
CCC(C)S (configuration not stated) |  | 2.46% [at 3.28 µM]
c1ccc2c(c1)CCc1ccccc1N2 | inactive | 
CCCCOC(=O)C(C)OC(=O)CCC (configuration not stated) | inactive | 
